From PubChem BioAssay
NALP1 yeast inh: blocks the NALP1 inflammasome reconstituted in yeast; S. cerevisiae NALP1/ASC/caspase-1 growth, X-gal OD620, 72 h; inhibition, % at 10 µM; hit rate 0.61% among 280,000; in the data active = inhibition mostly above about 24%, no sharp cut-off; inactive = mostly below about 32%
APOBEC3A inh: blocks human APOBEC3A ssDNA deamination; hit rate 0.41% among 330,000; P31941; recombinant A3A, FAM/TAMRA ssDNA deamination fluorescence; inhibition, % at 20 µM;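 active = at least 40% inhibition at 20 µM here, with at most 30% in a related deaminase screen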;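 note: plate controls were A3A with DMSO for no effect and wells lacking A3A enzyme for full effect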
Target sequence (P31941 whole entry, looked up): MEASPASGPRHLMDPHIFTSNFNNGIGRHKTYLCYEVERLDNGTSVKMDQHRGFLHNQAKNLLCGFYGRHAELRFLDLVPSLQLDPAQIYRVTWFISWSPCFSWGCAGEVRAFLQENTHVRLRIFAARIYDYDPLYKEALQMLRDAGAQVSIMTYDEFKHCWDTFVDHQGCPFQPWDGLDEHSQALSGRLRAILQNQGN
A3G deaminase: blocks human APOBEC3G single-stranded DNA deamination; hit rate 0.28% among 330,000; Q9HC16; recombinant A3G, ssDNA deamination FAM/TAMRA fluorescence; inhibition, % at 20 µM;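 active = inhibition of at least 40% at 20 µM, with no more than 30% in the related APOBEC3A deaminase screen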;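 note: plate controls were DMSO wells with A3G for no effect and wells lacking A3G enzyme for full effect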
CTSL1 counter: blocks F. hepatica cathepsin L1 in PFM18AAP counter-screen. recombinant F. hepatica cathepsin L1, Z-Leu-Arg-MCA fluorescence. inhibition, % at 5.96 µM. hit rate 0.49% among 300,000. AID 1906;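 active = inhibition above the mean of all tested compounds plus 3 SD, set per screening campaign, cut at about 17% in these data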;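 note: 0% = plate median of test compound wells and 100% = 1 µM Z-Phe-Ala-diazomethylketone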
sPLA2-III inh: Blocks human group III sPLA2 activity. Q9NZ20. QFRET BODIPY PC-A2 liposome hydrolysis, fluorescence. inhibition, % at 12.2 µM. hit rate 0.56% among 370,000;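 active = inhibition above mean plus 3 SD of compounds lying within the high and low control bounds, cut at about 19% in these data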;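 note: 0% = median of test compound wells and 100% = no enzyme DMSO wells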
APOBEC3G confirm: confirmation of human APOBEC3G DNA deaminase inhibitors | recombinant A3G ssDNA deaminase, UDG/FAM-TAMRA fluorescence | inhibition, % at 20 µM | shares compounds with A3G deaminase | hit rate 72% among 890;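 active = inhibition reaching a set limit in any replicate at 20 µM, the limit being 80% of the first screen's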
UDG A3G counter: counter-screen for APOBEC3G inhibitors: E. coli UDG | 710 tested, under 10 active | shares compounds with A3G deaminase | UDG counterscreen, FAM/TAMRA oligo fluorescence | inhibition, % at 20 µM;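 active = compounds giving 40% or more inhibition at 20 µM in any one of the three replicates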;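 note: plate controls were DMSO wells with UDG and oligo for no effect and DMSO wells lacking both for full effect; inhibitors lower the FAM signal released by uracil excision and alkaline cleavage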
Target sequence (P12295 whole entry, looked up): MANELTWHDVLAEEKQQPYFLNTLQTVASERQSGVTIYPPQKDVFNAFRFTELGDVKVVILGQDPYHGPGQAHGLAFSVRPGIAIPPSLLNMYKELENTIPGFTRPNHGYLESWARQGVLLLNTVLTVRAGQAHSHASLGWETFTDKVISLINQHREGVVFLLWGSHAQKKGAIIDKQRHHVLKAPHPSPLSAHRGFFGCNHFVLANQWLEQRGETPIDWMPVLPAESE
Numbers without * were called inactive; . = no result given. A selection: hits, their analogues and other compounds. The true share with any hit is near 2%.

SMILES	NALP1 yeast inh	APOBEC3A inh	A3G deaminase	CTSL1 counter	sPLA2-III inh	APOBEC3G confirm	UDG A3G counter
CCc1c(C)sc(NC(=O)Cn2nc(C)c([N+](=O)[O-])c2C)c1C(N)=O	0	0	52*	1	-1	24*	-4
Cc1ccc(-c2c(NC(=O)c3ccccc3)nc3ncccn23)cc1	.	.	.	.	10	.	.
CCOc1ccc(NC(=O)Cn2sc3nc(C)cc(C)c3c2=O)cc1	-10	-1	80*	2	.	49*	-3
CC(/C=N/n1c(-c2ccccn2)n[nH]c1=S)=C\c1ccccc1	7	2	51*	5	0	37*	2
COc1cc(-c2n[nH]c(=S)n2-c2ccc(C)cc2)cc(OC)c1OC	-3	-5	43*	-3	16	68*	-4
CCOC(=O)/C=C/C(=O)Nc1cccc([N+](=O)[O-])c1	81*	4	40*	18*	.	64*	4
CCC1=NNc2cccc3c(OC)ccc1c23	-6	2	60*	4	.	73*	.
Cc1ccc(Nc2ccc(S(=O)(=O)N3CCOCC3)cc2[N+](=O)[O-])c(C)c1	30	2	0	0	2	.	.
CC1CCC2(CC1)NC(=S)N(c1ccccc1)N2 (centres undefined)	4	0	61*	3	8	23*	3
Cc1ccccc1NC(=O)OCCCN1C(=O)CCC12CCC(C)CC2 (centres undefined)	.	.	.	.	4	.	.
CC1=CC(=O)C(C(C)C)=C/C1=N\OS(=O)(=O)c1ccccc1	.	.	.	.	2	.	.
Cc1ccccc1C(=O)N(Cc1ccccn1)CC1CCCO1 (centres undefined)	.	.	.	.	-2	.	.
CSCCC(NC(=O)c1ccco1)C(=O)NCC(c1ccco1)N1CCCCC1 (centres undefined)	.	-5	-7	.	1	.	.
Cc1cc(-c2n[nH]c(=S)n2/N=C/C=C/c2ccccc2)n[nH]1	36	-2	46*	7	8	72*	1
Cn1c(=O)n(C)c2cc(S(=O)(=O)Nc3ccccc3C(=O)O)ccc21	-2	4	56*	-4	8	3	.
CC[n+]1c(C)sc2sc3ccccc3c21	.	25	55*	-2	.	67*	.
O=C(CCCSc1ccc(Cl)cc1)Nc1cc(S(=O)(=O)N2CCOCC2)ccc1O	.	-3	51*	.	-31	73*	1
Cc1cccc(CNC(=S)OC2CCC23CCC(c2ccccc2)CC3)c1 (centres undefined)	.	.	.	.	4	.	.
COc1ccc(C)c2sc(NNC(=O)COc3ccccc3)nc12	11	2	-1	-4	.	.	.
CC1CCC2(CC1)NC(=O)N(CC(=O)Nc1sc3c(c1C(N)=O)CCC3)C2=O (centres undefined)	11	56	33	3	-4	.	.
O=C1ON=C(c2cccc([N+](=O)[O-])c2)/C1=C/c1ccc(O)cc1	-5	5	1	6	-10	.	.
Cc1nc2ccc(NC(=O)c3ccc(F)cc3Cl)cc2c(=O)[nH]1	.	.	.	.	6	.	.
O=C(CN1CCN(c2ccc(O)cc2)CC1)Nc1ccc2c(c1)OCCO2	3	2	62*	-2	-4	1	.
CCC(Sc1nc(N)cc(N)n1)C(=O)O (centres undefined)	-4	2	44*	-5	0	4	.
COCCCn1c(-c2ccc(Cl)cc2)n[nH]c1=S	8	-1	49*	0	14	58*	-5
SMILES	NALP1 yeast inh	APOBEC3A inh	A3G deaminase	CTSL1 counter	sPLA2-III inh	APOBEC3G confirm	UDG A3G counter
COC(=O)C1CCCN(C(=O)C2CCN(S(=O)(=O)c3cccc4cccnc34)CC2)C1 (centres undefined)	.	.	.	.	1	.	.
CCCNC(=O)c1noc2c1CCc1ccccc1-2	5	1	1	3	1	.	.
COc1nonc1NC(=O)CSc1nc2ccccc2[nH]1	13	-6	-8	0	3	.	.
Cc1[nH]c2ccccc2c1CC(=O)Nc1ccc(Nc2ccccc2)cc1	.	.	.	.	-21	.	.
COc1ccc(N2CCN(CCNS(=O)(=O)c3ccc(F)cc3)CC2)cc1	.	.	.	.	1	.	.
Cc1cc(-c2n[nH]c(=S)n2/N=C/c2ccccc2[N+](=O)[O-])n[nH]1	17	-5	61*	0	19	82*	-2
N#Cc1c(N(CCO)CCO)nc(N)c2c(N)nc3c(c12)CC(=O)N3CC1CCCO1 (centres undefined)	-6	1	-1	-3	0	.	.
O=S(=O)(c1ccc(Nc2ccc3c(c2)OCO3)nc1)N1CCOCC1	10	1	44*	1	6	0	.
Clc1ccc(N/N=C/c2cccnc2)cc1	25	-1	40*	17*	0	0	1
Cc1cc(C)nc(SSc2nc(C)cc(C)n2)n1	8	-4	57*	1	4	83*	-2
CCOc1ccc(CCNC(=O)C2CCCCC2)cc1OCC	.	.	.	.	5	.	.
Cc1nc2sc(C(=O)NCc3ccncc3)c(N)c2c(C)c1Cl	.	.	.	.	6	.	.
CCOC(=O)c1c(N)sn(-c2ccccc2C)c1=S	8	-21	57*	4	4	54*	0
CC(/C=N/n1c(-c2cc(C)[nH]n2)n[nH]c1=S)=C\c1ccco1	1	6	61*	1	5	73*	2
O=C(CSc1nnc(-c2ccc(Cl)cc2)n1-c1ccccc1)NN=Cc1c[nH]c2ccccc12	.	.	.	.	-11	.	.
Cc1ccc(-c2nnc(SCC(=O)Nc3ccc(Oc4ccccc4)cc3)n2-c2ccc(Cl)cc2)cc1	.	.	.	.	0	.	.
C=C(C)/C=C1/C(Cc2ccccc2)N(CC2CC2)C(=N)N1C(=O)OCc1ccccc1 (centres undefined)	.	.	.	.	8	.	.
CN(C)c1ccc(/C=N/n2c(-c3cccnc3)n[nH]c2=S)cc1	3	-3	45*	9	7	83*	-2
Cn1c(-c2ccc(C(C)(C)C)cc2)n[nH]c1=S	-18	-3	41*	-2	15	73*	0
Cc1cc(C)c(CN2CCC(CO)(CCOc3ccccc3)CC2)cc1C	22	-3	-6	0	-12	.	.
Cc1nc2sc(C(=O)NCc3ccc4c(c3)OCO4)c(N)c2c(C)c1Cl	.	.	.	.	12	.	.
Cc1ccc(NC(=O)Cn2sc3nc(C)cc(C)c3c2=O)c(Cl)c1	-19	-8	72*	1	11	92*	-1
COc1ccc(C(=O)NNC(=S)NC(=O)c2ccc(F)cc2)cc1Br	.	1	2	0	0	.	.
COc1cc(/C=N/n2c(-c3cc(C)[nH]n3)n[nH]c2=S)cc(OC)c1OC	4	-6	47*	-1	10	76*	-1
Cc1ccc(S(=O)(=O)C(C#N)c2nc3ccccc3nc2N2CCCC2)cc1 (centres undefined)	6	-4	45*	0	-28	7	-3
